Reference: PubChem BioAssay AID902 (National Center for Advancing Translational Sciences (NCATS), 2007)
Values joined by “and” are separate entries in the source; they are usually repeats but may differ in a detail not shown here. Identical values can stand only once. Among all 130,000 compounds or so, about 1,900 (1.5%) were called active. Where a call stands in place of a potency, no number is given. About 5% were inconclusive and are not listed. The sample as a whole holds a higher share of actives than the screen did. Unmarked numbers belong to inactive results. Calls come from the whole dose curve; as a rule, active = well fitted cell-killing curve with a large enough effect; inconclusive = small, poorly fitted or top-dose-only effect; inactive = no such curve, though single readings can be large or run the other way.

Test: qHTS Screen for Compounds that Selectively Target Cancer Cells with p53 Mutations: Cytotoxicity of p53ts Cells at the Nonpermissive Temperature; note: nearly all actives have a fitted effect of over 55% in size
Settings: H1299-p53A138V viability at 39C, ATP luminescence, 24 h; series mostly up to 46.1 µM
Potency is the fitted concentration of half-maximal effect.

Row | SMILES | Potency | activity change, negative = cell killing
1 | CCC(=O)Oc1cccc(C(=O)Nc2ccc(-c3nnc(-c4ccco4)o3)cc2)c1 | inactive | –
2 | Cc1c(NC(=O)C(C)(C)C)cccc1-c1nc2ccccc2s1 | 15.8 µM (active) | –
3 | COc1ccc(Cl)cc1NC(=O)CCC(=O)c1ccc(C)cc1 | inactive | –
4 | COc1ccc(C2C(C#N)=C(N)Oc3n[nH]c(C)c32)cc1CN1CCN(c2ccc(F)cc2)CC1 (centres undefined) | inactive | –
5 | O=C(COc1ccccc1F)Nc1ccc(C(=O)OCc2cc(=O)n3nc(C4CC4)sc3n2)cc1 | inactive | –
6 | CCCc1nnc(NC(=O)CN2C(=O)c3ccccc3S2(=O)=O)s1 | 12.6 µM (active) | –
7 | Cc1cccc(C2CC(=O)Oc3c2c(=O)n(C)c2ccccc32)c1 (centres undefined) | inactive | –
8 | O=C(NC1CC(=O)N(c2ccccc2)C1)c1ccco1 (centres undefined) | inactive | –
9 | Cc1ccc(NC(=O)c2cccc(N(C)C)c2)cc1NC(=O)c1ccc(O)cc1 | 7.94 µM (active) | –
10 | O=C(NCC(c1ccc2c(c1)OCO2)N1CCN(c2ccccc2)CC1)C(=O)Nc1ccccc1F (centres undefined) | inactive | –
11 | CCC(=O)N1c2ccc(S(=O)(=O)CCC(=O)N3CCN(c4ccccc4)CC3)cc2CC1C (centres undefined) | inactive | –
12 | Cc1cccc(-n2ncc3c(N4CCc5ccccc54)ncnc32)c1 | inactive | –
13 | Cc1ccc(-c2nc(S(=O)(=O)c3ccc(C)cc3)c(N3CCCCCC3)o2)cc1 | inactive | –
14 | Cc1ccc(C(=O)N2CCCCCC2)cc1Br | inactive | –
15 | c1ccc(Nc2nc(-c3ccncc3)cs2)nc1 | inactive | –
16 | CCOC(=O)c1c(S(=O)(=O)N2CCC(C(=O)NCc3ccccc3OC)CC2)c(C)n(C)c1C | inactive | –
17 | CCOc1cc(C(=O)Nc2ncccn2)cc(OCC)c1OCC | inactive | –
18 | CCc1ccc(CNC(=O)c2cc3cc4ccc(OC)cc4nc3o2)cc1 | inactive | –
19 | CC(C)c1ccc(NC(=O)c2cc(S(=O)(=O)N3CCc4ccccc4C3)ccc2F)cc1 | 31.6 µM (active) | –
20 | CCCCS(=O)(=O)c1oc(-c2cccs2)nc1S(=O)(=O)c1ccccc1 | 3.16 µM (active) | –
21 | COc1ccc(CCN2C(=O)c3[nH]nc(-c4ccccc4O)c3C2c2ccc(C)cc2)cc1OC (centres undefined) | inactive | –

Row | SMILES | Potency | activity change, negative = cell killing
22 | Cc1c(Cl)cccc1NC(=O)c1noc2c1CCCC2 | inactive | –
23 | Cc1cccc(NC(=O)CSc2ncc(-c3ccccc3)[nH]2)c1C | inactive | –
24 | O=C(Nc1cccnc1)c1noc2c1CCCCC2 | 12.6 µM (active) | –
25 | Cc1nn2c(=O)cc(COC(=O)c3cccc(NC(=O)COc4ccccc4Cl)c3)nc2s1 | 12.6 µM (active) | –
26 | COc1cccc(C(=O)N(Cc2cccc(Cl)c2)Cc2ccco2)c1 | inactive | –
27 | Cc1ccc(N2CCN(C(=O)CCc3c(C)nc4c(c3C)c(=O)n(C)c(=O)n4C)CC2)c(C)c1 | inactive | –
28 | COc1ccccc1CNC(=O)CCCn1c(=O)c2ccccc2n(CC(=O)Nc2ccc(C)cc2Cl)c1=O | inactive | –
29 | Cc1ccccc1NC(=O)c1ccccc1 | inactive | –
30 | c1ccc(-n2ncc(-c3nn[nH]n3)n2)cc1 | inactive | –
31 | CN(c1nc2ccccc2n2c(-c3ccco3)nnc12)S(=O)(=O)c1ccccc1 | inactive | –
32 | O=C(NCc1ccccc1)c1cc(-c2cccc(Cl)c2)on1 | inactive | –
33 | Cc1c(C(=O)NCc2ccccc2Br)oc2ccc3c(c12)C(=O)CC(C)(C)O3 | 15.8 µM (active) | –
34 | CSc1oc(-c2cccs2)nc1S(=O)(=O)c1ccc(Br)cc1 | inactive | –
35 | O=c1oc2cc(O)ccc2cc1-c1ccc(F)cc1 | inactive | –
36 | CCOc1cccc(NC(=O)CSc2ncc(-c3ccc(Cl)cc3)[nH]2)c1 | 20 µM (active) | –
37 | Cc1ccc(Nc2ccc3cc(S(=O)(=O)N4CCCCC4)ccc3n2)cc1F | inactive | –
38 | COc1ccc(/C=C/NC(=O)Cc2ccc(OC)c(OC)c2)cc1 | – | -6.46% [at 9.22 µM] and 8.2% [at 9.22 µM]
39 | CCN(CCCCOC(=O)c1ccc(OC)c(OC)c1)C(C)Cc1ccc(OC)cc1 (centres undefined) | inactive | –
40 | O=C(CC(c1cccs1)N1Cc2ccccc2C1=O)Nc1ccc(F)c(F)c1 (centres undefined) | inactive | –
41 | CCn1nc(C(=O)OCC(=O)N2c3ccccc3CC2C)c2ccccc2c1=O (centres undefined) | inactive | –
42 | CC(=O)Nc1ccc(S(=O)(=O)N2CCN(C(=O)c3ccccc3F)CC2)cc1 | inactive | –

Row | SMILES | Potency | activity change, negative = cell killing
43 | O=C(c1ccc2c(c1)N(Cc1ccccc1)C(=O)c1ccccc1S2(=O)=O)N1CCCC1 | inactive | –
44 | CCOc1ccc(C(=O)/C=C/c2cn(CC(O)CN3CCCCCC3)c3ccccc23)cc1 (centres undefined) | 10 µM (active) | –
45 | COc1ccc(Cn2c(C(=O)O)c(CNCCc3cccs3)c3ccc(OC)cc32)cc1 | inactive | –
46 | O=C(COc1ccccc1)NCCc1nc2ccccc2[nH]1 | inactive | –
47 | Cc1ccc(O)c(NC(=O)c2cc(-c3ccc(F)cc3)no2)c1 | inactive | –
48 | c1coc(-c2nc3nc4ccccc4n3nc2-c2ccco2)c1 | inactive | –
49 | CCc1ccc(-n2nc(C)c3c(C)cc(=O)n(CC(=O)Nc4ccc(F)cc4C)c32)cc1 | inactive | –
50 | COc1ccc2nc(Nc3nc4cc5c(cc4s3)OCCO5)sc2c1 | inactive | –
51 | COC(=O)c1sc(NC(=O)c2ccc(OC)cc2OC)nc1C | 0.316 µM (active) | –
52 | O=C(c1cc(-c2ccc(F)cc2)on1)N1CCN(c2ccc(F)cc2)CC1 | inactive | –
53 | COc1ccc(S(=O)(=O)c2c(Nc3ccc(C)cc3)sc(C(=O)c3ccc(C)cc3)c2N)cc1 | inactive | –
54 | c1csc(-c2nc(-c3ccncc3)no2)c1 | inactive | –
55 | CCC(=O)N1c2ccccc2CC1C(=O)N1CCN(c2ccccc2)CC1 (centres undefined) | inactive | –
56 | CC1CCc2noc(NC(=O)c3ccc([N+](=O)[O-])cc3)c2C1 (centres undefined) | inactive | –
57 | Cn1c(=O)c2c(-c3ccccc3Br)n(Cc3ccccc3)cc2n(C)c1=O | inactive | –
58 | CCCCNc1ccc(-c2nc(-c3ccncc3)no2)cc1[N+](=O)[O-] | inactive | –
59 | Cc1oc2ccc(O)c(CN3CCC(C)CC3)c2c1C(=O)Nc1ccccc1 | inactive | –
60 | Cc1ccc(C)c(N2CCN(c3ccc4cc(S(=O)(=O)N5CCC(C)CC5)ccc4n3)CC2)c1 | inactive | –
61 | O=C(CN1CCN(c2ccccn2)CC1)N1CCc2ccccc21 | inactive | –
62 | Cc1ccc(N2CC(NC(=O)Cc3cccs3)CC2=O)cc1 (centres undefined) | inactive | –
63 | Cc1ccc(NC(=O)c2ccc3[nH]c(C)cc(=O)c3c2)c(C)c1 | inactive | –

Row | SMILES | Potency | activity change, negative = cell killing
64 | Cc1oc2ccc(O)c(CN3CCOCC3)c2c1C(=O)Nc1cccc(Cl)c1C | inactive | –
65 | Cc1ccc2nc(CC(=O)c3ccc4ccccc4c3)c(=O)[nH]c2c1 | – | 2.32% [at 9.22 µM]
66 | Cc1cccc(OCCSc2nc3ccccc3n2CC(=O)N2CCCCC2)c1C | inactive | –
67 | O=C(CN1CCN(Cc2ccc(Cl)cc2)C1=O)NCc1ccc(F)cc1 | inactive | –
68 | Cc1cccc(N2CCN(c3ccc(C(=O)O)cc3NC(=O)c3ccccc3F)CC2C)c1 (centres undefined) | inactive | –
69 | c1c2c(cc3sc(N4CCCCC4)nc13)OCCO2 | 2 µM (active) | –
70 | Cn1c(=NC(=O)CSCC(=O)N2CCOCC2)sc2ccccc21 | inactive | –
71 | COc1ccccc1Nc1cc(C(=O)NCCCN(C)C2CCCCC2)c2ccccc2n1 | 10 µM (active) | –
72 | CCN(CC)S(=O)(=O)c1cccc(C(=O)Nc2ccccc2)c1 | inactive | –
73 | Fc1ccc(C(Nc2ccc(Cl)c(C(F)(F)F)c2)c2nnc(-c3ccccc3)o2)cc1 (centres undefined) | inactive | –
74 | O=C(NCCS(=O)(=O)N1CCN(c2ccc(F)cc2)CC1)c1ccccc1Br | inactive | –
75 | CCN(CC)c1cc(NC2CCCCC2)c2c3c(onc13)-c1ccccc1C2=O | inactive | –
76 | O=C(CSc1ncc(-c2ccccc2)[nH]1)Nc1ccc(F)cc1F | inactive | –
77 | O=C(CCS(=O)(=O)c1ccccc1)N(Cc1cccnc1)c1nc2c(F)cccc2s1 | 31.6 µM (active) | –
78 | O=C(Cn1c(=O)nc(-c2ccccc2)c2cc(Cl)ccc21)NCc1ccc(Cl)cc1 | 10 µM (active) | –
79 | CCN(C(=O)Cn1cnc2sc(C)c(S(=O)(=O)N3CCN(c4ncccn4)CC3)c2c1=O)c1ccccc1F | inactive | –
80 | Cn1c(=NC(=O)c2cnccn2)sc2ccccc21 | 10 µM (active) | –
81 | CC1=C(C(=O)N2CCN(c3cccc(C(F)(F)F)c3)CC2)C2(CCCCC2)OC1=O | inactive | –
82 | CCn1cc2nc(SCc3ccccc3Cl)n(CCc3ccccc3)c(=O)c2n1 | inactive | –
83 | Cc1nnc(C)n1/N=C/c1ccc(C(C)C)cc1 | inactive | –
84 | Cc1ccc(Cl)cc1NC(=O)CSc1nc2ccccc2nc1Cc1ccccc1 | inactive | –
